PubChem BioAssay (NCI)
This is part of a sample that, as a whole, favours compounds with a hit. Of some 79,000 tested, about 15% had one in any assay. The source made the active and inactive calls. Rule as the data show it: active = growth inhibition above about 70%; inactive = the rest.

Key:
[1] = NCI Yeast Anticancer Drug Screen. Data for the rad52 strain (AID 147);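 also: 0% = growth of vehicle-treated control cultures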; details: S. cerevisiae rad52 mutant growth inhibition, hits give high values
In short: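 The repair-mutant yeast strain was incubated with compounds, then growth was read and inhibition derived relative to vehicle.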

[2] = NCI Yeast Anticancer Drug Screen. Data for the wt1 strain (AID 149);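 also: 0% = growth of vehicle-treated wt1 cultures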; details: S. cerevisiae wt1 strain (SPY 50644) growth inhibition, hits give high values
In short: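 Growth inhibition read against vehicle controls after compound exposure of the wt1 yeast strain.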

[3] = NCI Yeast Anticancer Drug Screen. Data for the rad50EPP+ strain (AID 151);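 also: 0% = growth of vehicle-treated control cultures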; details: S. cerevisiae rad50 mutant strain, hits give high values
In short: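 Vehicle-normalised growth inhibition; rad50EPP+ yeast strain, altered in DNA damage repair, compound-treated.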

[4] = NCI Yeast Anticancer Drug Screen. Data for the mgt1 strain (AID 153); details: S. cerevisiae mgt1 mutant growth inhibition, hits give high values
In short: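 Vehicle-normalized growth inhibition is determined in mgt1 yeast, a strain selected for a defined alteration in DNA repair or cell cycle control.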

[5] = NCI Yeast Anticancer Drug Screen. Data for the rad50 strain (AID 155);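 also: 0% = growth of vehicle-only cultures of the same strain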; details: S. cerevisiae rad50 strain growth inhibition, hits give high values
In short: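 Readout: growth inhibition relative to vehicle-treated cultures. Compound exposure was carried out in a genetically defined yeast strain deficient in DNA damage repair.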

[6] = NCI Yeast Anticancer Drug Screen. Data for the mec2-1 strain (AID 157); details: S. cerevisiae mec2-1 strain, hits give high values
In short: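 Mutant yeast (mec2-1) grown with compound; growth inhibition relative to vehicle control reported.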

[7] = NCI Yeast Anticancer Drug Screen. Data for the rad14 strain (AID 159);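 also: 0% = growth of vehicle-treated control cultures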; details: S. cerevisiae rad14 strain growth inhibition, hits give high values
In short: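 Growth inhibition vs vehicle controls; genetically altered yeast strain (DNA damage repair defect) treated with test compounds.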

[8] = NCI Yeast Anticancer Drug Screen. Data for the sgs1 mgt1 strain (AID 161);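 also: 0% = growth of cultures given vehicle only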; details: S. cerevisiae sgs1 mgt1 strain, hits give high values
In short: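 Yeast cells carrying a defined DNA-repair defect were exposed to test compounds. Growth inhibition was measured relative to vehicle-treated controls.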

[9] = NCI Yeast Anticancer Drug Screen. Data for the CLN2oe strain (AID 163);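 also: 0% = growth of vehicle-only control cultures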; details: S. cerevisiae CLN2oe strain, hits give high values
In short: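 Compounds are applied to yeast harbouring a defined cell-cycle control change; reduced growth compared with vehicle-treated controls gives the value.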

[10] = NCI Yeast Anticancer Drug Screen. Data for the cln2 rad14 strain (AID 165);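 also: 0% = growth equal to vehicle treated cultures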; details: S. cerevisiae cln2 rad14 strain, hits give high values
In short: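 Readout is yeast growth inhibition versus vehicle-treated controls, using a strain with cln2 and rad14 alterations exposed to compound.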

[11] = NCI Yeast Anticancer Drug Screen. Data for the bub3 strain (AID 167); details: S. cerevisiae bub3 mutant strain, hits give high values
In short: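 Readout: yeast growth inhibition, expressed relative to vehicle-only wells. The test organism is a mutant strain from a panel with lesions in DNA repair or checkpoint genes.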

[12] = NCI Yeast Anticancer Drug Screen. Data for the wt2 strain (AID 169);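 also: 0% = growth of vehicle-treated yeast cultures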; details: S. cerevisiae wt2 strain growth inhibition, hits give high values
In short: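 Against vehicle-treated controls, the growth of yeast exposed to each compound was compared, and the inhibition was recorded.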

[13] = NCI Yeast Anticancer Drug Screen. Data for the mlh1 strain (AID 171);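 also: 0% = growth of vehicle-treated control cultures of the same strain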; details: S. cerevisiae mlh1 strain growth inhibition, hits give high values
In short: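 Measured: yeast growth. Reference: vehicle-treated controls. Organism: strain with a defined alteration affecting DNA damage repair or cell cycle control, treated with compound.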

[14] = NCI Yeast Anticancer Drug Screen. Data for the sgs1 strain (AID 173);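 also: 0% = growth of vehicle-only control cultures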; details: S. cerevisiae sgs1 mutant, hits give high values
In short: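 Each compound was added to cultures of the altered yeast strain. Growth was recorded, and inhibition was derived by comparison with vehicle controls.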

[15] = NCI Yeast Anticancer Drug Screen. Data for the mlh1 rad18 strain (AID 175); details: S. cerevisiae mlh1 rad18 strain growth inhibition, hits give high values
In short: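 Genetically defined yeast (DNA repair-deficient) exposed to compounds; growth inhibition determined relative to vehicle.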

[16] = NCI Yeast Anticancer Drug Screen. Data for the rad18 strain (AID 177); details: S. cerevisiae rad18 mutant growth inhibition, hits give high values
In short: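 Vehicle-treated cultures served as the baseline for scoring compound-induced growth inhibition in DNA-repair-mutant yeast.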

[17] = at 5.0 µM (retest, dose inferred, filed as 0.5)
[18] = at 50.0 µM (retest, dose inferred, filed as 5.0)

Measured: growth inhibition

c1ccc2cc(NCNc3ccc4ccccc4c3)ccc2c1
active: [5]; [18] 75% | [5]; at 50.0 µM 95.8% | [8]; at 50.0 µM 95.3% | [10]; at 50.0 µM 76.9% | [11]; [18] 76% | [11]; at 50.0 µM 94.8% | [15]; at 50.0 µM 94.9%
inactive: [1]; at 1.2 µM -3% | [1]; at 3.7 µM -6% | [1]; at 11.0 µM -9% | [1]; at 33.0 µM 1% | [1]; at 100.0 µM 24% | [2]; at 1.2 µM 2% | [2]; at 3.7 µM 3% | [2]; at 11.0 µM 6% | [2]; at 33.0 µM 11% | [2]; at 100.0 µM 16% | [3]; at 1.2 µM 0% | [3]; at 3.7 µM 6% | [3]; at 11.0 µM 11% | [3]; at 33.0 µM 26% | [3]; at 100.0 µM 42% | [4]; at 1.2 µM 1% | [4]; at 3.7 µM 0% | [4]; at 11.0 µM 3% | [4]; at 33.0 µM 8% | [4]; at 100.0 µM 12% | [5]; at 1.2 µM 1% | [5]; at 3.7 µM -5% | [5]; [17] -9% | [5]; at 11.0 µM 5% | [5]; at 33.0 µM 0% | [5]; at 100.0 µM 22% | [6]; at 1.2 µM 0% | [6]; at 3.7 µM 1% | [6]; [17] 8% | [6]; at 11.0 µM 3% | [6]; at 33.0 µM 14% | [6]; [18] 46% | [6]; at 50.0 µM 69.8% | [6]; at 100.0 µM 27% | [7]; at 1.2 µM 1% | [7]; at 3.7 µM 1% | [7]; at 11.0 µM 0% | [7]; at 33.0 µM -13% | [7]; at 100.0 µM 16% | [8]; [17] 0% | [8]; [18] 46% | [9]; at 1.2 µM -3% | [9]; at 3.7 µM -3% | [9]; at 11.0 µM -6% | [9]; at 33.0 µM -1% | [9]; at 100.0 µM 6% | [10]; [17] -17% | [10]; [18] -22% | [11]; at 1.2 µM 0% | [11]; at 3.7 µM 6% | [11]; [17] 18% | [11]; at 11.0 µM -22% | [11]; at 33.0 µM 51% | [11]; at 100.0 µM 55% | [12]; at 1.2 µM -1% | [12]; at 3.7 µM 1% | [12]; at 11.0 µM 1% | [12]; at 33.0 µM 7% | [12]; at 100.0 µM 12% | [13]; at 1.2 µM 3% | [13]; at 3.7 µM 3% | [13]; at 11.0 µM 4% | [13]; at 33.0 µM -22% | [13]; at 100.0 µM 15% | [14]; at 1.2 µM 3% | [14]; at 3.7 µM 0% | [14]; at 11.0 µM 1% | [14]; at 33.0 µM 8% | [14]; at 100.0 µM 27% | [15]; [17] 12% | [15]; [18] 65% | [16]; at 1.2 µM -5% | [16]; at 3.7 µM -2% | [16]; at 11.0 µM -19% | [16]; at 33.0 µM -9% | [16]; at 100.0 µM 3%

N#CC1=C(N)N(/N=C/c2ccccc2)C(c2ccccc2)C1(C#N)C#N (stereo unspecified)
inactive: [1]; at 1.2 µM 15% | [1]; at 3.7 µM 41% | [2]; at 1.2 µM 12% | [2]; at 3.7 µM 12% | [2]; at 11.0 µM 10% | [2]; at 33.0 µM 55% | [2]; at 100.0 µM 58% | [3]; at 1.2 µM 20% | [3]; at 3.7 µM 14% | [3]; at 11.0 µM 8% | [3]; at 33.0 µM 23% | [3]; at 100.0 µM 5% | [4]; at 1.2 µM 8% | [4]; at 3.7 µM 33% | [5]; at 1.2 µM 5% | [5]; at 3.7 µM 17% | [5]; [17] 16% | [5]; at 11.0 µM 66% | [5]; at 50.0 µM 39.9% | [6]; at 1.2 µM 9% | [6]; at 3.7 µM 31% | [6]; [17] 4% | [6]; at 50.0 µM 58.5% | [7]; at 1.2 µM 4% | [7]; at 3.7 µM 19% | [7]; at 11.0 µM 45% | [8]; [17] 5% | [9]; at 1.2 µM 25% | [9]; at 3.7 µM 40% | [9]; at 11.0 µM 64% | [10]; [17] -4% | [10]; [18] 46% | [10]; at 50.0 µM 45.7% | [11]; at 1.2 µM 9% | [11]; at 3.7 µM 21% | [11]; [17] 13% | [11]; at 50.0 µM 65.7% | [12]; at 1.2 µM -9% | [12]; at 3.7 µM 51% | [13]; at 1.2 µM 13% | [13]; at 3.7 µM 27% | [14]; at 1.2 µM 15% | [14]; at 3.7 µM 41% | [15]; [17] 14% | [15]; at 50.0 µM 63.5% | [16]; at 1.2 µM 3% | [16]; at 3.7 µM 22%
active: [1]; at 11.0 µM 78% | [1]; at 33.0 µM 90% | [1]; at 100.0 µM 84% | [4]; at 11.0 µM 84% | [4]; at 33.0 µM 96% | [4]; at 100.0 µM 95% | [5]; at 33.0 µM 90% | [5]; [18] 83% | [5]; at 100.0 µM 87% | [6]; at 11.0 µM 72% | [6]; at 33.0 µM 91% | [6]; [18] 87% | [6]; at 100.0 µM 87% | [7]; at 33.0 µM 89% | [7]; at 100.0 µM 90% | [8]; [18] 76% | [8]; at 50.0 µM 76.6% | [9]; at 33.0 µM 88% | [9]; at 100.0 µM 93% | [11]; at 11.0 µM 77% | [11]; at 33.0 µM 93% | [11]; [18] 88% | [11]; at 100.0 µM 95% | [12]; at 11.0 µM 94% | [12]; at 33.0 µM 86% | [12]; at 100.0 µM 87% | [13]; at 11.0 µM 79% | [13]; at 33.0 µM 95% | [13]; at 100.0 µM 93% | [14]; at 11.0 µM 80% | [14]; at 33.0 µM 93% | [14]; at 100.0 µM 95% | [15]; [18] 89% | [16]; at 11.0 µM 81% | [16]; at 33.0 µM 89% | [16]; at 100.0 µM 89%
